Compound activity: PubChem, National Center for Advancing Translational Sciences (NCATS)
HCV inhibitor: inhibitors of hepatitis C virus infection; Huh7.5.1 HCVcc-Cre infection, luciferase reporter, 44 h; Potency, µM (titrated, usually from 41.8 µM), inactives show at the highest dose activity change, negative = inhibition, actives largely listed as inhibitors; actives 3.4% (n = 340,000); AID 651820; further: on the % scale 0 is the no-effect control and ±100 the full control effect
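Compounds are dispensed onto cells plated 4 h earlier at 1,000 per well, with HCVcc-Cre virus (about 0.5 moi) added next. Following 44 h of culture, luminescent signal is measured for 15 sec after 15 min with substrate at room temperature.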
Pf growth 96h: inhibits malaria parasite growth, 96 h | P. falciparum luciferase reporter growth, 96 h | Potency, µM (titrated, usually from 28.7 µM), for inactives: at the top dose activity change, negative = inhibition, most hits filed as inhibitors | actives 6.9% (n = 320,000); further: on the % scale 0 is the no-effect control and ±100 the full control effect
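Cell-based qHTS: luciferase-tagged P. falciparum in erythrocytes (2% hematocrit, 0.05% parasitemia final) incubated with compounds for 96 hours, 37 C, 5% CO2; luciferase detection reagent then added and luminescence measured.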
Pf growth 48h: inhibits P. falciparum growth in the first generation, 48 h. P. falciparum luciferase growth in erythrocytes, 48 h. Potency, µM (series often up to 28.7 µM), inactives show at the highest dose activity change, negative = inhibition, hits mostly inhibitors. actives 5.9% (n = 310,000). AID 504832; further: on the % scale 0 is the no-effect control and ±100 the full control effect
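Cell-based growth assay: transgenic P. falciparum expressing firefly luciferase, cultured in red cells within RPMI 1640 containing 0.5% w/v Albumax, 24 mM bicarbonate and gentamycin. A drop in luciferase activity indicates inhibition.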
VACV mCherry inh: inhibitors of vaccinia virus infection (mCherry reporter signal) | Vaccinia virus mCherry reporter infection, fluorescence | Potency, µM (doses to about 36.5 µM), without a hit: at the highest dose activity change, negative = inhibition, hits mostly inhibitors | actives 0.63% (n = 310,000) | AID 720579; calls by dose curve; tested in A549 cells; further: on the % scale 0 is the no-effect control and ±100 the full control effect; nearly all actives have a fitted effect of over 35% in size
VACV Venus inh: vaccinia inhibition (Venus reporter); Vaccinia virus Venus reporter expression, fluorescence; Potency, µM (titrated, usually from 36.5 µM), for the others: top-dose activity change, negative = inhibition, usual class: inhibitors; actives 0.46% (n = 330,000); calls by dose curve; tested in A549 cells; further: on the % scale 0 is the no-effect control and ±100 the full control effect; nearly all actives have a fitted effect of over 30% in size
NS1 function inh: blocks influenza NS1 protein function; AID 2326; Potency, µM (titrated, usually from 46.1 µM), for the others: at the highest dose activity, positive = more growth; actives 0.4% (n = 270,000); calls by dose curve; further: actives are rising curves; nearly all actives have a fitted effect of over 50% in size
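A cell-based growth assay was used: compounds that relieve NS1-induced slow growth of budding yeast raise OD600. Assay medium was yeast nitrogen base with ammonium sulphate and -URA supplement, pH 6.0, with 2% galactose.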
The depositor's hits bear a star; i = inactive; ? = inconclusive; · = not tested or not shown. In the library only some 11% were active in any assay of this set; here they are far more common. Unless noted, the call rests on the fitted dose curve; in most records, active means well fitted inhibition curve with a large enough effect; inconclusive means small, poorly fitted or top-dose-only effect, or another doubt; inactive means no such curve, though single readings can be large or run the other way. Potency means the concentration at half of the fitted maximal effect.

SMILES | HCV inhibitor | Pf growth 96h | Pf growth 48h | VACV mCherry inh | VACV Venus inh | NS1 function inh
CC(=O)NCCC(=O)Nc1cc(S(=O)(=O)N2CCOCC2)ccc1Oc1ccccc1 | 26% | 12µM* | -11% | · | · | 7%
COC(=O)Cc1ccc(NC(=O)c2ccc(C(C)(C)C)cc2)cc1 | 2.5µM* | ? | · | · | · | -83%
COc1ccc(N(C(=O)CS(=O)CC(=O)Nc2ccc(F)cc2)C(C(=O)NC2CCCCC2)c2cccs2)cc1 (configuration not stated) | 4% | ? | -11% | -1% | -12% | -6%
COc1ccc2[nH]c(C)c(CCNCc3cc(OC)c4c(c3)OCO4)c2c1 | ? | ? | 7.4µM* | · | · | ·
Cc1ccc(CCNC(=O)C2CCN(S(=O)(=O)c3ccc4c(c3)CCC(=O)N4)CC2)cc1 | 2% | -26% | -9% | 30% | 0% | 3%
CC(C)(C)N1C(=O)[C@H]2[C@@H](c3ccc(Br)cc3)N3C(=O)N(c4cccc(Br)c4)C(=O)[C@@]3(Cc3ccccc3)[C@H]2C1=O | -10% | ? | ? | i | -13% | 23%
Cc1cc(C)c(O)c(N)c1 | · | 2.3µM* | ? | · | · | -6%
COc1ccc(OC)c(Nc2c3ccccc3nc3ccccc23)c1 | ? | ? | 1.7µM* | ? | ? | -9%
COC(=O)C1=C(c2cccc(C#N)c2)C[C@@H]2CC[C@H]1N2C(=O)NCc1cccc2ccccc12 | ? | ? | 8.3µM* | -6% | -16% | ·
Cc1oc2c(c1C(=O)NCc1cccnc1)C(=O)c1ccccc1C2=O | 1.6µM* | 0.15µM* | ? | ? | 0.56µM* | 2%
N#CC1=C(N)N(c2ccc(Cl)cc2)C2=C(C(=O)CCC2)C1c1cc(CN2CCOCC2)cs1 (configuration not stated) | · | · | · | -3% | -8% | ·
O=C(Cn1cnc2c(nnn2-c2ccc(F)cc2)c1=O)NCc1ccco1 | 12% | -9% | 17% | i | -9% | 6%
C#CCOCCOCCOCCNc1nc(N2CCN(C(=O)[C@H]([C@@H](C)CC)n3cc([C@@H](N)Cc4ccc(O)cc4)nn3)CC2)nc(N2CCN(C(=O)[C@H](Cc3ccc(O)cc3)n3cc([C@@H](N)CC(C)C)nn3)CC2)n1 | 10% | ? | 4.7µM* | -25% | -7% | 1%
Cc1cc(C)cc(NC(=O)CSc2nc3ccccc3nc2N2CCCC2)c1 | ? | ? | 2% | i | -6% | 1%
COC(=O)[C@@]12CCCN1[C@H](c1ccc(-c3ccc(OC)cc3)cc1)[C@@H]1C(=O)N(C)C(=O)[C@@H]12 | ? | 9.3µM* | 5.9µM* | -10% | -19% | ·
C[N+](C)(C)CCCCCC[N+](C)(C)C | -3% | -13% | 5% | -10% | -10% | 0%
COc1cccc(Sc2cc(N3CCOCC3)nc(-c3ccccc3)n2)c1 | ? | 26% | ? | -11% | ? | -7%
Cc1ccc(NC(=S)N2CCN(Cc3ccc4c(c3)OCO4)CC2)c(C)c1 | -13% | · | · | -7% | -14% | ·
CCOc1ccccc1NC(=O)CSc1nnc2c(CC)c(C)nc(N)n12 | 15% | · | -3% | · | · | 3%
COc1ccc(OCC(=O)NNc2c3ccccc3nc3ccccc23)cc1 | 6.3µM* | 2.1µM* | 7.4µM* | -22% | ? | 4%
CCN(C(=O)C(C)N1C(=O)/C(=C/c2ccco2)SC1=S)C1CCS(=O)(=O)C1 (configuration not stated) | 14µM* | ? | ? | · | · | 26%
C[N+]12CCC(CC1)C(C(O)(c1cccc(Cl)c1)c1cccc(Cl)c1)C2 (configuration not stated) | 2% | 2.9µM* | 13µM* | i | -12% | -4%
CCCCCCCC/C=C/CCCCCCCCOP(=O)([O-])OCC[N+](C)(C)C | · | · | · | -6% | -7% | ·
O=C(COC(=O)c1ccccc1-c1nc2ccccc2s1)Nc1ccccc1C(F)(F)F | 0% | ? | 5% | -2% | -16% | 0%
Oc1[nH]c2ccccc2c1N=NC(=S)NCCc1ccccc1 | -16% | 0% | -13% | -37% | -17% | 1%
SMILES | HCV inhibitor | Pf growth 96h | Pf growth 48h | VACV mCherry inh | VACV Venus inh | NS1 function inh
CC(Oc1ccccc1)C(=O)N1CCN(c2ccc(N3CCCCCC3)nn2)CC1 (configuration not stated) | ? | 10µM* | ? | -24% | -13% | ·
CC(C)(C)OC(=O)C[C@@H]1C/C=C\C[C@@H](CC(=O)NCCO)C(=O)N[C@H](Cc2ccccc2)COC1=O | 17% | · | · | i | -6% | ·
COc1ccccc1N1CC(O)=C(c2nc3ccccc3c(=O)[nH]2)C1=N | ? | 6% | 9.3µM* | 5.6µM* | ? | -6%
COC(=O)[C@@]12CCCCN1[C@H](c1ccc(-c3cc(C(C)=O)cs3)c(OC)c1)[C@H]1C(=O)N(C)C(=O)[C@H]12 | 1% | ? | 4.1µM* | i | -17% | ·
COC(=O)C1=C(c2ccc(F)cc2OCc2ccccc2)C[C@@H]2CC[C@H]1N2C(=O)NCC1CC1 | 2% | ? | 10µM* | -11% | -15% | ·
COC(=O)Cc1[nH]nc2c1C1(C(=O)N(Cc3ccccc3)c3ccccc31)C(C#N)=C(N)O2 (configuration not stated) | 6% | 47% | -8% | · | · | 2%
CCN(CC)c1nc(Nc2ccc([N+](=O)[O-])cc2)nc(N(CC)CC)n1 | 11µM* | -69% | ? | · | · | 15%
O=C(NCCO)c1ccc(Cl)c(Cl)c1 | 23% | 15µM* | 14% | -13% | -3% | -4%
Cc1c(-c2ccc(Cl)cc2)[n+](=O)c(-c2ccccc2)cn1[O-] | -1% | 43% | 36% | · | · | 0%
Cc1nn(C)c(Cl)c1CN1CCCC(CO)(Cc2ccccc2)C1 (configuration not stated) | ? | i | ? | · | · | 1%
O=S(=O)(NC1CC(NS(=O)(=O)OCC(Cl)(Cl)Cl)C2CCCCC12)OCC(Cl)(Cl)Cl (configuration not stated) | -8% | ? | 10% | ? | 11µM* | 16%
CCN1C(=O)C(CC(=O)Nc2ccccc2)N(Cc2ccccn2)C1=S (configuration not stated) | 17% | 259% | -22% | -11% | -8% | ·
CCOC(=O)c1c(NC(=O)CSc2c[nH]c3ccccc23)sc2c1CCC2 | ? | -32% | -5% | ? | -27% | 29%
CCOC(=O)c1oc2ccccc2c1NC(=O)c1ccc2c(c1)OCO2 | 16% | 13µM* | 12% | · | · | -4%
O=C(CNc1cc(S(=O)(=O)N2CCOCC2)ccc1N1CCCC1)N1CCc2ccccc21 | ? | ? | 13µM* | -5% | 5% | -1%
COc1ccc2[nH]cc(CCN=C3SCC(=O)N3C)c2c1 | -8% | 12µM* | · | · | · | 5%
Cc1nc(N/N=C/c2ccccn2)sc1C | ? | -100% | -71% | ? | ? | -47%
